Drawing on ChEMBL document CHEMBL1961873, “Compounds: GSK PKIS; Assays: Nanosyn kinase panel” (2012), this text covers inhibition for 33 compounds.

Structures are written as SMILES.

Chain of Non-receptor tyrosine-protein kinase TYK2 (Homo sapiens) (P29597 whole entry): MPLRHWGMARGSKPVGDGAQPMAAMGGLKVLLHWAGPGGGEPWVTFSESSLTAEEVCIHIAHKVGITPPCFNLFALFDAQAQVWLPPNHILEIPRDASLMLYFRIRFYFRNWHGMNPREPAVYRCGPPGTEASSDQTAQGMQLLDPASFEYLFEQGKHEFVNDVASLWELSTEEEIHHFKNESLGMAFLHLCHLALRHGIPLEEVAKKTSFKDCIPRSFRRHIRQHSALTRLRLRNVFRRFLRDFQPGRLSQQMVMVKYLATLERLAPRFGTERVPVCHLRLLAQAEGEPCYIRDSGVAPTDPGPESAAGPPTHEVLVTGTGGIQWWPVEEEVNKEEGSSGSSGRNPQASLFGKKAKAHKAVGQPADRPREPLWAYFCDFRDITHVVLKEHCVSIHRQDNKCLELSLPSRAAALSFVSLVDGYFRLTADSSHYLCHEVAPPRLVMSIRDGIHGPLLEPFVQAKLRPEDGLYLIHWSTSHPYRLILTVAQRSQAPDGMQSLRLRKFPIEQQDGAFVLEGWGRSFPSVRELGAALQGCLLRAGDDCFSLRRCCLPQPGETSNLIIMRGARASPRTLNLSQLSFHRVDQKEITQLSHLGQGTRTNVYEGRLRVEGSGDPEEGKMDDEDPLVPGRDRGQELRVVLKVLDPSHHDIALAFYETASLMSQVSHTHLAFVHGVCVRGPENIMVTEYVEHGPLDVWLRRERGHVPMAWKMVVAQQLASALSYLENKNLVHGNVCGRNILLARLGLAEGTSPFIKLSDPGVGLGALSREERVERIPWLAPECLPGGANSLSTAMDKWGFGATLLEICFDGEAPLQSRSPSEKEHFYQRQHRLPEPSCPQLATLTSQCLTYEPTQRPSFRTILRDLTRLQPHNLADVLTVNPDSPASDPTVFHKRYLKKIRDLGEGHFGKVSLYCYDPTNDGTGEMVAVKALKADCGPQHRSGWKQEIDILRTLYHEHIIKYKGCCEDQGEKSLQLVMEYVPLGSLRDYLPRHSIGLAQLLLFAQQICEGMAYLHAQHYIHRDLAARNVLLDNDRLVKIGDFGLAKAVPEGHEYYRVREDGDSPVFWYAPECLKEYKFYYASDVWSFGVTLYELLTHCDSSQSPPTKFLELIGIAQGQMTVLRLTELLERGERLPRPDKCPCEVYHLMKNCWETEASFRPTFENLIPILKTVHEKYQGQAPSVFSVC

The first assay has as its target Non-receptor tyrosine-protein kinase TYK2 (Homo sapiens) (UniProt P29597). To be noted: at 0.1 µM.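 Also: each value is a mean of the inhibition readings.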
On to `CS(=O)(=O)CCNCc1ccc(-c2ccc3ncnc(Nc4ccc(OCc5cccc(F)c5)c(C(F)(F)F)c4)c3c2)o1`, for which the inhibition was -4.14%.

On to `Fc1cccc(COc2ccc(Nc3ncnc4sc(-c5cccs5)cc34)cc2Cl)c1`, for which the inhibition was -0.26%.

Consider `CC1=C(C(=O)Nc2ccc3[nH]ncc3c2)C(c2ccc3ccccc3c2)CC(=O)N1` (stereo unspecified), for which the inhibition was 0.09%.

With `CS(=O)(=O)CCNCc1ccc(-c2ccc3ncnc(Nc4ccc(OCc5ccccc5)c(Cl)c4)c3c2)o1`, the inhibition turned out to be 1.67%.

As to `Cc1cc(O)cc(C)c1/C=C/c1cncc(-c2nn[nH]n2)c1`, the inhibition is -2.89%.

`O=C1Nc2ccc(C(=O)c3ccco3)cc2C1=Cc1cc(Cl)c(O)c(Cl)c1`: the inhibition was -3.77%.

Regarding `COc1cc(C)c(NC(=O)CN(C)C)cc1Nc1nc(Nc2cccc(F)c2C(N)=O)c2cc[nH]c2n1`, the inhibition stood at 1%.

In the case of `NC(=O)c1ccc(-c2nc(-c3ccccn3)c(-c3ccc4c(c3)OCO4)[nH]2)cc1`, the inhibition was -4.13%.

Regarding `CCn1c(-c2nonc2N)nc2cnc(Oc3cccc(NC(=O)c4ccc(OCCN5CCOCC5)cc4)c3)cc21`, the inhibition is -1.13%.

With `COc1cc2ncn(-c3cc(O[C@H](C)c4ccccc4Cl)c(C(N)=O)s3)c2cc1OC`, the inhibition is -0.55%.

For the compound `Cc1ccc(C(=O)NC2CCCCC2)cc1-c1ccc(C(=O)NCC2CC2)cc1`, the inhibition turned out to be 1.37%.

`CCn1c(-c2nonc2N)nc2c(C#CC(C)(C)O)nc(CN3CCCC3)cc21`: the inhibition came to 3.47%.

Turning to `Cc1nn(C)c2cc(N(C)c3ccnc(Nc4cccc(S(N)(=O)=O)c4)n3)ccc12`, the inhibition is -1.02%.

Regarding `COc1cc2ncn(-c3cc(OCc4ccccc4Cl)c(C(N)=O)s3)c2cc1OC`, the inhibition is 2.29%.

For `COc1ccc2cc(-c3c(-c4ccncc4)nc(-c4ccc([S+](C)[O-])cc4)n3C)ccc2c1` (stereo unspecified), the inhibition is -2.53%.

`COc1ccc(-c2ccncc2)cc1C(N)=O`: the inhibition was -2.48%.

As to `CCc1cccc(NC(=O)Nc2ccc(Oc3ccc4nc(NC(=O)OC)[nH]c4c3)cc2)c1`, the inhibition is -5.85%.

On to `O=C1NC(=O)C(c2ccc(Cl)cc2)=C1Nc1ccc(Cl)c(C(=O)O)c1`, for which the inhibition was 0.04%.

For the compound `CCn1c(-c2nonc2N)nc2cncc(C(=O)N3CCNCC3)c21`, the inhibition is -1.93%.

Consider `CN(C)c1cc2c(Nc3ccc4nc(Cc5ccccc5)[nH]c4c3)ncnc2cn1`, for which the inhibition was -8.04%.

For `Nc1nc(-c2ccc3c(c2)C(=Cc2cc(Br)c(O)c(Br)c2)C(=O)N3)cs1`, the inhibition was determined as 1.72%.

Consider `Nc1nc(-c2ccccn2)c(-c2ccc3ncccc3n2)s1`, for which the inhibition was -3.74%.

Turning to `Nc1ncnc2occ(-c3ccc(NC(=O)Nc4cc(C(F)(F)F)cc(C(F)(F)F)c4)cc3)c12`, the inhibition was -8.39%.

As to `NS(=O)(=O)c1cccc(-c2ccc3c(NC(=O)C4CC4)n[nH]c3c2)c1`, the inhibition is 0.42%.

`CCN1CCC(CC(=O)Nc2n[nH]c3nc(-c4cccs4)c(Br)cc23)CC1`: the inhibition was -2.72%.

Consider `Cc1cccc(-c2n[nH]cc2-c2ccc3ncccc3n2)n1`, for which the inhibition is -0.15%.

`COC(=O)Nc1nc2cc(Oc3cccc(NC(=O)Nc4cc(C(F)(F)F)ccc4F)c3)ccc2[nH]1`: the inhibition is 1.53%.

On to `CNC(=O)c1cncc(/C=C/c2c(Cl)cccc2Cl)c1`, for which the inhibition was -2.78%.

On to `Cc1nnc(-c2ccc(C)c(-c3ccc(C(=O)Nc4cccc(C#N)c4)cc3)c2)o1`, for which the inhibition was -1.14%.

For the compound `CC(=O)Nc1cccc(C#Cc2cncnc2Nc2ccc(OCc3cccc(F)c3)c(Cl)c2)n1`, the inhibition was found to be 4.58%.

Regarding `O=C1NC(=O)C(c2cccc(Cl)c2)=C1Nc1ccc(O)c(Cl)c1`, the inhibition was found to be 3.26%.

Consider `CC(C)=Cc1cccc2c1/C(=N/Nc1ccc(S(N)(=O)=O)cc1)C(=O)N2`, for which the inhibition came to 3.75%.

As for `COc1cc2ncn(-c3cc(OCc4ccccc4C(F)(F)F)c(C(N)=O)s3)c2cc1OC`, the inhibition is -1.61%.

In the next assay the target is T1, Dual specificity protein kinase TTK (Homo sapiens) (UniProt P33981).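 Also: reported figures are mean TTK inhibition at 1 µM.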
T1 sequence (whole entry): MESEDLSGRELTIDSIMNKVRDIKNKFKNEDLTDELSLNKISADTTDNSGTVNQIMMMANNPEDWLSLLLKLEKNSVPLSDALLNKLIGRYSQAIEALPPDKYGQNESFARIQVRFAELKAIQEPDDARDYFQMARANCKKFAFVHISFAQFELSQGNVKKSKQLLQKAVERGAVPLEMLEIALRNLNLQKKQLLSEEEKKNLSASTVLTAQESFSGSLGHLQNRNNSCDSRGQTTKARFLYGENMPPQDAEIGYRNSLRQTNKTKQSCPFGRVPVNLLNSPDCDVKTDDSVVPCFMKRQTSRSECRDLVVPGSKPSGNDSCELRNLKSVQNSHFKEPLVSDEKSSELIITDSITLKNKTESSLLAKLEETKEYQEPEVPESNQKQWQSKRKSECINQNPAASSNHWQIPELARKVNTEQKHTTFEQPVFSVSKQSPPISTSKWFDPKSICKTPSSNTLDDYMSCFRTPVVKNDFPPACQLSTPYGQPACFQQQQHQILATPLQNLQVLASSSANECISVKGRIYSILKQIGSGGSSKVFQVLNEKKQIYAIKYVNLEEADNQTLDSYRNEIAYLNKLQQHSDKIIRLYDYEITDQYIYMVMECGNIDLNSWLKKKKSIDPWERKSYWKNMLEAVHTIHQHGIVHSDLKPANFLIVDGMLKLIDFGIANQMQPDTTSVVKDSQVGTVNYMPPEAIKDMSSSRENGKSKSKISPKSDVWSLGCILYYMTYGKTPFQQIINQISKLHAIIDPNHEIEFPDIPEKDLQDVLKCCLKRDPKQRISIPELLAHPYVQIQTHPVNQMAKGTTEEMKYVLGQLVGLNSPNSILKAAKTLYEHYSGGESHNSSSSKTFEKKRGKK
To be noted: at 1 µM.
For the compound `CS(=O)(=O)CCNCc1ccc(-c2ccc3ncnc(Nc4ccc(OCc5cccc(F)c5)c(C(F)(F)F)c4)c3c2)o1`, the inhibition was determined as 7.39%.

Regarding `Fc1cccc(COc2ccc(Nc3ncnc4sc(-c5cccs5)cc34)cc2Cl)c1`, the inhibition was 2.5%.

Regarding `CC1=C(C(=O)Nc2ccc3[nH]ncc3c2)C(c2ccc3ccccc3c2)CC(=O)N1` (stereo unspecified), the inhibition was -0.04%.

Consider `CS(=O)(=O)CCNCc1ccc(-c2ccc3ncnc(Nc4ccc(OCc5ccccc5)c(Cl)c4)c3c2)o1`, for which the inhibition was 6.09%.

For `Cc1cc(O)cc(C)c1/C=C/c1cncc(-c2nn[nH]n2)c1`, the inhibition amounted to 11.1%.

With `O=C1Nc2ccc(C(=O)c3ccco3)cc2C1=Cc1cc(Cl)c(O)c(Cl)c1`, the inhibition worked out at 21.9%.

Turning to `COc1cc(C)c(NC(=O)CN(C)C)cc1Nc1nc(Nc2cccc(F)c2C(N)=O)c2cc[nH]c2n1`, the inhibition was determined as 53.5%.

On to `NC(=O)c1ccc(-c2nc(-c3ccccn3)c(-c3ccc4c(c3)OCO4)[nH]2)cc1`, for which the inhibition came to 3.14%.

Take `CCn1c(-c2nonc2N)nc2cnc(Oc3cccc(NC(=O)c4ccc(OCCN5CCOCC5)cc4)c3)cc21`: the inhibition was 10.2%.

As to `COc1cc2ncn(-c3cc(O[C@H](C)c4ccccc4Cl)c(C(N)=O)s3)c2cc1OC`, the inhibition was determined as 13.2%.

With `Cc1ccc(C(=O)NC2CCCCC2)cc1-c1ccc(C(=O)NCC2CC2)cc1`, the inhibition was determined as 8.51%.

For `CCn1c(-c2nonc2N)nc2c(C#CC(C)(C)O)nc(CN3CCCC3)cc21`, the inhibition turned out to be 5.1%.

For `Cc1nn(C)c2cc(N(C)c3ccnc(Nc4cccc(S(N)(=O)=O)c4)n3)ccc12`, the inhibition is 26.4%.

`COc1cc2ncn(-c3cc(OCc4ccccc4Cl)c(C(N)=O)s3)c2cc1OC`: the inhibition is 0.54%.

Turning to `COc1ccc2cc(-c3c(-c4ccncc4)nc(-c4ccc([S+](C)[O-])cc4)n3C)ccc2c1` (stereo unspecified), the inhibition was 7.86%.

Take `COc1ccc(-c2ccncc2)cc1C(N)=O`: the inhibition is 8.41%.

For the compound `CCc1cccc(NC(=O)Nc2ccc(Oc3ccc4nc(NC(=O)OC)[nH]c4c3)cc2)c1`, the inhibition came to 6.45%.

With `O=C1NC(=O)C(c2ccc(Cl)cc2)=C1Nc1ccc(Cl)c(C(=O)O)c1`, the inhibition was -3.54%.

Regarding `CCn1c(-c2nonc2N)nc2cncc(C(=O)N3CCNCC3)c21`, the inhibition was determined as 12.5%.

Turning to `CN(C)c1cc2c(Nc3ccc4nc(Cc5ccccc5)[nH]c4c3)ncnc2cn1`, the inhibition stood at 32.2%.

Consider `Nc1nc(-c2ccc3c(c2)C(=Cc2cc(Br)c(O)c(Br)c2)C(=O)N3)cs1`, for which the inhibition was -0.27%.

As for `Nc1nc(-c2ccccn2)c(-c2ccc3ncccc3n2)s1`, the inhibition is 7.95%.

As for `Nc1ncnc2occ(-c3ccc(NC(=O)Nc4cc(C(F)(F)F)cc(C(F)(F)F)c4)cc3)c12`, the inhibition was found to be 3.75%.

Regarding `NS(=O)(=O)c1cccc(-c2ccc3c(NC(=O)C4CC4)n[nH]c3c2)c1`, the inhibition is 2.12%.

In the case of `CCN1CCC(CC(=O)Nc2n[nH]c3nc(-c4cccs4)c(Br)cc23)CC1`, the inhibition was -0.41%.

For `Cc1cccc(-c2n[nH]cc2-c2ccc3ncccc3n2)n1`, the inhibition came to 3.31%.

Take `COC(=O)Nc1nc2cc(Oc3cccc(NC(=O)Nc4cc(C(F)(F)F)ccc4F)c3)ccc2[nH]1`: the inhibition was found to be 0.75%.

In the case of `CNC(=O)c1cncc(/C=C/c2c(Cl)cccc2Cl)c1`, the inhibition is 18.3%.

Take `Cc1nnc(-c2ccc(C)c(-c3ccc(C(=O)Nc4cccc(C#N)c4)cc3)c2)o1`: the inhibition is 6.46%.

`CC(=O)Nc1cccc(C#Cc2cncnc2Nc2ccc(OCc3cccc(F)c3)c(Cl)c2)n1`: the inhibition was 10.8%.

In the case of `O=C1NC(=O)C(c2cccc(Cl)c2)=C1Nc1ccc(O)c(Cl)c1`, the inhibition was 4.84%.

On to `CC(C)=Cc1cccc2c1/C(=N/Nc1ccc(S(N)(=O)=O)cc1)C(=O)N2`, for which the inhibition amounted to 51.7%.

For the compound `COc1cc2ncn(-c3cc(OCc4ccccc4C(F)(F)F)c(C(N)=O)s3)c2cc1OC`, the inhibition came out at 10.1%.

Broadly, the inhibition is the relative decrease from the control value, in per cent.
